In PubChem BioAssay (NCI):
The panel holds about 83,000 compounds, 20% with a hit somewhere; the sample as a whole holds those more often.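 Percent growth is the endpoint: 0 to 100 indicates growth inhibition (40 means 60% inhibition), 0 means no net growth, and negative values indicate cell death.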 The source made the active and inactive calls. The calls were made as follows: active = growth percent below 10; inactive = the rest.

The compounds below were run on OVCAR-8 ovarian (assay: NCI-60 one-dose screen, 48 h (100 = growth as untreated, 0 = no growth, -100 = all killed)). Conditions: 10 µM unless noted.

| SMILES | growth |
| --- | --- |
| CC(C)(C)c1cc(C=O)cc(C(C)(C)C)c1O | 94.1% (inactive) |
| COCCCN1CC(O)=C(c2nc(-c3ccc(C)cc3)cs2)C1=N | 95.2% (inactive) |
| CCN1Cc2nc3sc(C)c(C)c3c(=O)n2C=C1C | 38.1% (inactive) |
| CC1(C)NCCC[C@]2(C)[C@H]3CC(=O)[C@H]4[C@@H]5C[C@](C)(CO)CC[C@]5(C)CC[C@@]4(C)[C@]3(C)CC[C@@H]12 | 114% (inactive) |
| O=S(=O)(NCCNc1nccc(-c2c(-c3cccc(O)c3)nc3occn23)n1)c1cccc(F)c1 | 89.9% (inactive) |
| COc1ccc2nc(-c3ccc(-c4noc(-c5cc(OC)c(OC)c(OC)c5)n4)cc3)[nH]c2c1 | 33.6% (inactive) |
| CCCCOc1ccc(/C(C)=N/Nc2cc(C)nc3ccc(Br)cc23)cc1 | 88.4% (inactive) |
